# According to PubChem BioAssay (NCI):
# About 83,000 compounds went through this panel and 20% of them were active in at least one assay; those are over-represented in the sample as a whole.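 The test compound was applied at a single concentration to cells in 96-well plates for 48 hours, and percent growth was recorded.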 Unmarked numbers belong to inactive results. Active and inactive are the calls of the source. How the source made its calls: active means growth percent below 10; inactive means the rest.
# Columns and labels:
# Experiment in all cases: NCI-60 one-dose screen, 48 h (100 = growth as untreated, 0 = no growth, -100 = all killed)
# Conditions in all cases: 10 µM unless noted
# SK-MEL-2 melanoma = system: SK-MEL-2 melanoma
# EKVX NSCLC = system: EKVX NSCLC
# SN12C renal = system: SN12C renal
# UO-31 renal = system: UO-31 renal
# TK-10 renal = system: TK-10 renal
# ACHN renal = system: ACHN renal
# CAKI-1 renal = system: CAKI-1 renal
# A498 renal = system: A498 renal
# CCRF-CEM leukemia = system: CCRF-CEM leukemia
# MOLT-4 leukemia = system: MOLT-4 leukemia
SMILES,growth (SK-MEL-2 melanoma),growth (EKVX NSCLC),growth (SN12C renal),growth (UO-31 renal),growth (TK-10 renal),growth (ACHN renal),growth (CAKI-1 renal),growth (A498 renal),growth (CCRF-CEM leukemia),growth (MOLT-4 leukemia)
CC1=CCC[C@@H]2C1(C)CC[C@H](C)[C@@]2(C)CC1=CC(=O)C(SC(C)(C)C)=CC1=O (stereo not given in full),97.3%,70.7%,86.8%,66.2%,98.8%,77.5%,78.4%,88.6%,-23.5% (active),36%
Cn1cc(-c2nc(-c3c[nH]c4ccncc34)cs2)c2cc(Br)ccc21,-57.7% (active),-75.3% (active),-74.4% (active),-91.2% (active),-84% (active),-98.9% (active),-77.2% (active),-78% (active),-43.4% (active),-66.4% (active)
N=c1c2c(=N)n3c(nc2nc2n1-c1ccccc1Sc1ccccc1-2)sc1cc(Cl)ccc13,-2.45% (active),13.8%,25%,7.88% (active),33.6%,18.2%,8.56% (active),0.653% (active),37.7%,48.4%
CC(C)CN1CC(C(=O)Nc2ccc3c(c2)-c2ccccc2C3)CC1=O (stereo not given),81.8% [50 µM],70.8% [50 µM],72.5% [50 µM],43.7% [50 µM],87.2% [50 µM],64.8% [50 µM],62.5% [50 µM],85.8% [50 µM],74.5% [50 µM],61.8% [50 µM]
Cn1cc(-c2nonc2-c2c[nH]c3ccccc23)c2ccccc21,51.2%,26%,23.4%,15.6%,47.7%,31.1%,20.4%,-13.4% (active),7.68% (active),8.23% (active)
CCn1cc(C(=O)N/N=C/c2ccc(Br)cc2)c(=O)c2cc(F)c(N3CCNC(C)C3)c(F)c21 (stereo not given),97.7%,86.9%,52.2%,68.4%,99.6%,88.8%,68.5%,98%,29.7%,22%
COc1cc2c3c(n(CCCCNCCCn4c5c(c6cc(OC)c(OC)cc6c4=O)C(=O)c4cc6c(cc4-5)OCO6)c(=O)c2cc1OC)-c1cc2c(cc1C3=O)OCO2,114%,90.3%,102%,84.1%,100%,95%,93.3%,103%,101%,96.5%
COc1cccc(/C=C/C(=O)c2cc3c(N)c(C(=O)Nc4cccc(Cl)c4C)sc3nc2C)c1,-17.3% (active),39.8%,-22.7% (active),-43.4% (active),-18% (active),6.8% (active),-47.4% (active),-13.2% (active),7.19% (active),14.3%
Clc1nn2c(Cn3cnc4c(NCc5ccccc5)ncnc43)nnc2c2ccccc12,-5.44% (active),52%,32%,21.7%,40.5%,16.8%,3.56% (active),22.5%,39%,26.5%
Cc1ccc(C)n1/C=C/n1c(C)ccc1C,109%,85.9%,118%,93.6%,93.5%,112%,69.5%,85.8%,88.4%,117%
COc1cc2c3c(c1O)-c1ccccc1[C@@H]1OC(=O)N(CC2)[C@H]31,97.6%,104%,101%,88.5%,104%,106%,95.4%,92.9%,74.1%,96.8%
COC(=O)C1=C(C)NC(C)=C(C(=O)OCC(C)C)C1c1ccccc1[N+](=O)[O-] (stereo not given),64.8%,58.3%,64.3%,28.3%,80.7%,26.8%,21.9%,50.4%,7.1% (active),43.6%
O=C(Nc1cccc(NC(=O)C2CCCCC2)c1)c1ccccn1,100%,92%,102%,88.7%,112%,103%,94.9%,96.1%,106%,91.3%
O=C(CSc1nnc2sc(Nc3cccc(Cl)c3)nn12)c1ccc(F)cc1,102%,94.8%,98.9%,78.8%,114%,96%,71.3%,103%,91.1%,71.3%
C=CC(=O)N1CCN(c2ccc3cccc(NC(=O)c4cnc(C)cn4)c3n2)CC1,29.7%,66.6%,9.63% (active),0.645% (active),23.2%,5.43% (active),4.05% (active),-12.7% (active),32.1%,35.7%
O=C(NCc1ccc2c(c1)OCO2)NCC1CCCC(CNC(=O)NCc2ccc3c(c2)OCO3)C1 (stereo not given),109%,106%,102%,95.7%,101%,105%,89.6%,95.3%,85.1%,92.9%
COc1ccc(/C=C/C(=O)c2cc3c(N)c(C(=O)Nc4ccc(OC)cc4)sc3nc2C)cc1,15.4%,45.2%,31.6%,41%,40.8%,42.6%,24.8%,18.6%,19.9%,33.3%
COc1ccc(Cn2cc(C(=O)N=Nc3c(O)[nH]c4c(Cl)cccc34)nn2)cc1,93.2%,102%,95.8%,93.5%,106%,111%,94.4%,93.8%,106%,84.8%
CCn1c2ccc(O)cc2c2c(C)c3c[n+](C(C)C)ccc3c(C)c21,35%,75.4%,-1.36% (active),68.3%,105%,35.2%,89.8%,68%,36.5%,22.2%
CCCCn1sc(=O)n(Cc2ccc(CNC(=O)OCc3ccc4c(Cl)cc(Cl)c(O)c4n3)cc2)c1=O,85.6%,86.7%,57.6%,18.3%,78%,30.8%,54.6%,91%,32%,33.5%
COc1cc2ncnc(Nc3ccc(F)c(Cl)c3)c2cc1OCC(=O)N1CCN(c2ccc(F)cc2)CC1,97.5%,78.3%,88.2%,44.5%,38.2%,45.9%,44.8%,72.5%,113%,85.8%
Cn1ncc2ccc(-c3nc(-c4ccccc4)[nH]c3-c3n[nH]c(=O)n3C3CC3)cc21,101%,96%,101%,93.1%,103%,97%,94.8%,48.7%,96.4%,93.5%
Cc1ccc(-c2csc(NC(=O)N3CCN(c4cc5c(cc4F)c(=O)c(C(=O)O)cn5C4CC4)CC3)n2)cc1,-26.3% (active),20.4%,15.5%,8.87% (active),26.1%,5.91% (active),22.2%,2.51% (active),12.9%,3.49% (active)
COc1ncc2cc1NS(=O)(=O)c1cccc(c1)C(=O)NCC1=CC=C(S1)c1ncnc3c1SC2=C3C,-33.2% (active),-15.6% (active),5.73% (active),-12.9% (active),-6.51% (active),-13.7% (active),-26.1% (active),-67.2% (active),-0.78% (active),-20.2% (active)
COC(=O)c1c2c(c(C)[n+]([O-])c1C)C(=O)C=CC2=O,-63.1% (active),98.3%,-87.7% (active),-64.8% (active),72.9%,-37.6% (active),2.19% (active),60.8%,0.622% (active),-1.84% (active)
Cc1cc(F)ccc1S(=O)(=O)Nc1cc(-c2c(O)ccc3ccccc23)c(O)c2ccccc12,5.32% (active),19%,46.6%,20.3%,72.7%,-7.97% (active),51.5%,57.7%,21.9%,17.6%
